Test results as given in PubChem BioAssay (NCATS).
Results filed as inconclusive are left out. Activity calls are given as the source filed them. Calls come from the whole dose curve; as a rule, active = well fitted curve in the direction sought with a large enough effect; inconclusive = small, poorly fitted or top-dose-only effect, or another doubt; inactive = no such curve, though single readings can be large; an effect the other way counts as inactive or inconclusive.

Experiments:
[1] = qHTS of pediatric cancer cell lines to identify multiple opportunities for drug repurposing: Primary screen for OHS-50 cells (AID 1347103); note: nearly all actives have a fitted effect of over 40% in size; note: potency is the fitted concentration of half-maximal effect
Outline: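 Cells (500-1,000/well) rested 5 h, then received compounds for 48 h; metabolically active cells were measured by CellTiter-Glo luminescence. Final concentrations spanned up to 46 µM (MIPE, 11-point) or 0.59 nM-46 µM (NPC, 8-point) in primary screens, 11-point in follow-ups.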

[2] = qHTS of pediatric cancer cell lines to identify multiple opportunities for drug repurposing: Primary screen for RD cells (AID 1347104); note: nearly all actives have a fitted effect of over 55% in size; note: potency is the fitted concentration of half-maximal effect
Outline: (§1)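 ATP-based luminescence (CellTiter-Glo) quantifies viability after a 48-hour exposure. Compounds are dosed across 8 or 11 final concentrations; DMSO and 2.3 µM bortezomib serve as controls.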

[3] = qHTS of pediatric cancer cell lines to identify multiple opportunities for drug repurposing: Primary screen for MG 63 (6-TG R) cells (AID 1347105); note: nearly all actives have a fitted effect of over 50% in size; note: potency is the fitted concentration of half-maximal effect
Outline: as §1

[4] = qHTS of pediatric cancer cell lines to identify multiple opportunities for drug repurposing: Primary screen for Rh30 cells (AID 1347107); note: nearly all actives have a fitted effect of over 75% in size; note: potency is the fitted concentration of half-maximal effect
Outline: (§2)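 Viability after 48 h compound treatment at 37C, 500-1,000 cells/well, read as ATP luminescence with CellTiter-Glo. Primary screens used 11-point (MIPE, 0.78 nM-46 µM) or 8-point (NPC, 0.59 nM-46 µM) final concentrations; follow-up screens used 11-point dilutions.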

[5] = qHTS of pediatric cancer cell lines to identify multiple opportunities for drug repurposing: Primary screen for Rh41 cells (AID 1347108); note: nearly all actives have a fitted effect of over 70% in size; note: potency is the fitted concentration of half-maximal effect
Outline: as §1

[6] = qHTS of pediatric cancer cell lines to identify multiple opportunities for drug repurposing: Confirmatory screen for SK-N-MC cells (AID 1347111);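 note: cells exposed to compound for 48 h before the readout; nearly all actives have a fitted effect of over 70% in size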; note: potency is the fitted concentration of half-maximal effect
Outline: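 SK-N-MC cells at 500-1,000 cells/well in growth media were pre-incubated 5 h, then exposed to compounds at 11-point dilutions for 48 h at 37 degrees C, 5% CO2. Viability was read as CellTiter-Glo luminescence.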

[7] = qHTS of pediatric cancer cell lines to identify multiple opportunities for drug repurposing: Confirmatory screen for LAN-5 cells (AID 1347113); note: nearly all actives have a fitted effect of over 65% in size; note: potency is the fitted concentration of half-maximal effect
Outline: as §2

[8] = qHTS of pediatric cancer cell lines to identify multiple opportunities for drug repurposing: Confirmatory screen for DAOY cells (AID 1347114); note: nearly all actives have a fitted effect of over 65% in size; note: potency is the fitted concentration of half-maximal effect
Outline: (§3)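 Viability measured as metabolically active cells via CellTiter-Glo luminescence following 48 hours of compound exposure, 11-point dilutions in confirmatory testing. 500-1,000 cells/well plated 5 hours before dosing; controls were DMSO and 2.3 µM bortezomib.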

[9] = qHTS of pediatric cancer cell lines to identify multiple opportunities for drug repurposing: Confirmatory screen for SJ-GBM2 cells (AID 1347116); note: nearly all actives have a fitted effect of over 60% in size; note: potency is the fitted concentration of half-maximal effect
Outline: as §3

[10] = qHTS of pediatric cancer cell lines to identify multiple opportunities for drug repurposing: Confirmatory screen for BT-37 cells (AID 1347117); note: nearly all actives have a fitted effect of over 55% in size; note: potency is the fitted concentration of half-maximal effect
Outline: as §2

[11] = qHTS of pediatric cancer cell lines to identify multiple opportunities for drug repurposing: Confirmatory screen for MG 63 (6-TG R) cells (AID 1347119); note: nearly all actives have a fitted effect of over 55% in size
Outline: as §2

[12] = qHTS of pediatric cancer cell lines to identify multiple opportunities for drug repurposing: Confirmatory screen for control Hh wild type fibroblast cells (AID 1347121); note: nearly all actives have a fitted effect of over 70% in size
Outline: as §2

[13] = qHTS of pediatric cancer cell lines to identify multiple opportunities for drug repurposing: Confirmatory screen for Rh41 cells (AID 1347123);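 note: 48 h compound exposure; nearly all actives have a fitted effect of over 60% in size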; note: potency is the fitted concentration of half-maximal effect
Outline: as §2

[14] = qHTS of pediatric cancer cell lines to identify multiple opportunities for drug repurposing: Confirmatory screen for RD cells (AID 1347124);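 note: cells exposed to compound for 48 h before viability readout; nearly all actives have a fitted effect of over 65% in size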; note: potency is the fitted concentration of half-maximal effect
Outline: as §2

[15] = qHTS of pediatric cancer cell lines to identify multiple opportunities for drug repurposing: Confirmatory screen for NB1643 cells (AID 1347109); note: nearly all actives have a fitted effect of over 45% in size
Outline: as §2

[16] = qHTS of pediatric cancer cell lines to identify multiple opportunities for drug repurposing: Confirmatory screen for BT-12 cells (AID 1347112); note: nearly all actives have a fitted effect of over 55% in size; note: potency is the fitted concentration of half-maximal effect
Outline: as §2

[17] = qHTS of pediatric cancer cell lines to identify multiple opportunities for drug repurposing: Confirmatory screen for NB-EBc1 cells (AID 1347115); note: nearly all actives have a fitted effect of over 45% in size
Outline: as §2

[18] = qHTS of pediatric cancer cell lines to identify multiple opportunities for drug repurposing: Confirmatory screen for TC32 cells (AID 1347118); note: nearly all actives have a fitted effect of over 65% in size; note: potency is the fitted concentration of half-maximal effect
Outline: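 qHTS, TC32, 48 h drug treatment, CellTiter-Glo luminescence as a proxy for metabolically active cells; primary top concentration 46 µM (MIPE 11-pt, NPC 8-pt); confirmatory 11-pt.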

[19] = qHTS of pediatric cancer cell lines to identify multiple opportunities for drug repurposing: Primary screen for control Hh wild type fibroblast cells (AID 1347106)
Outline: as §2

Measured: Potency

CO[C@H]1C=CC=C(C)C(=O)NC2=CC(=O)C(NCCN(C)C)=C(C[C@@H](C)C[C@H](OC)[C@@H](O)[C@@H](C)C=C(C)[C@@H]1OC(N)=O)C2=O
active: [1] 0.385 µM | [2] 0.0526 µM | [3] 18.7 µM | [4] 5.9 µM | [5] 0.59 µM | [6] 0.827 µM | [8] 18.5 µM | [10] 1.17 µM | [13] 7.37 µM
inactive: [7] | [9] | [11] | [12] | [14]

CC(=O)Oc1cc2c(s1)CCN(C(C(=O)C1CC1)c1ccccc1F)C2 (stereo not drawn)
active: [1] 1.37 µM | [9] 4.14 µM | [13] 14.7 µM
not listed: [3] | [5] | [8] | [14] | [19]
inactive: all other assays above

COc1cccc([C@@H](C)NCCCc2ccccc2Cl)c1
inactive: [1] | [2] | [4] | [5]

C[N+]1(C)[C@@H]2CC(OC(=O)[C@H](CO)c3ccccc3)C[C@H]1[C@H]1O[C@@H]12 (stereo partly drawn)
inactive: [1] | [2] | [3] | [4] | [5]

CCCCCNC(=O)N1CCC(CN(Cc2ccc(Cl)cc2)Cc2ccc([N+](=O)[O-])s2)C1 (stereo not drawn)
inactive: [19]
active: [1] 24.3 µM | [2] 29.6 µM

CCOC(=O)O[C@]1(C(=O)OCCl)CC[C@@H]2[C@H]3CCC4=CC(=O)C=C[C@]4(C)[C@@H]3[C@@H](O)C[C@@]21C
inactive: [1] | [2] | [3] | [4] | [5]

CCN(CC)CCOC(=O)c1ccc(N)cc1
inactive: [1] | [2] | [3] | [4] | [5]

N#C[C@H]1C[C@H]2C[C@@H]2N1C(=O)[C@@H](N)C12CC3CC(CC(O)(C3)C1)C2
inactive: [1] | [2] | [19] | [5]

CC(C)(C)Cn1c(N)nc2ccc(-c3[nH]c(C(C)(C)C)nc3-c3ccc(F)cc3)nc21
active: [1] 30.6 µM | [2] 20.9 µM | [4] 20.9 µM | [5] 18.7 µM
inactive: [19]

CC1=C(/C=C/C(C)=C/C=C/C(C)=C/C(=O)Nc2ccc(O)cc2)C(C)(C)CCC1
inactive: [19]
active: [1] 15.5 µM | [2] 26.6 µM | [5] 9.44 µM

O=C(O)c1cc(O)c2c(c1)C(=O)c1cccc(O)c1C2=O
inactive: [1] | [2] | [19]

CC(=O)Nc1ccc([C@H](C)C(=O)Nc2ncc(C(C)C)s2)cc1
inactive: [4] | [17] | [12]
active: [1] 3.85 µM | [2] 4.18 µM | [3] 1.87 µM | [5] 7.43 µM | [6] 8.27 µM | [16] 3.69 µM | [7] 3.69 µM | [8] 4.65 µM | [10] 4.14 µM | [18] 7.37 µM | [13] 9.27 µM | [14] 7.37 µM

Cc1ccc(/C=N/NC(=O)c2ccccc2Oc2ccccc2)o1
inactive: [3]
active: [1] 21.7 µM

O=c1cc(-c2ccccc2)oc2cc(O)cc(O)c12
inactive: [1] | [3] | [19] | [4]

CN(C[C@@H]1COCCO1)S(=O)(=O)Nc1ccc2ccc3ncc(-c4cnn(C)c4)cc3c(=O)c2c1
active: [1] 1.22 µM
inactive: [3] | [19] | [4]

CC=CCC=CCCC(=O)[C@H]1O[C@@H]1C(N)=O
inactive: [1] | [3] | [19] | [4] | [5]

N[C@H](CSC(c1ccccc1)(c1ccccc1)c1ccccc1)C(=O)O
active: [1] 6.11 µM
inactive: [3] | [19] | [4] | [5]

COc1cc(O)c2c(c1)C(=O)c1cc(C)cc(O)c1C2=O
inactive: [1] | [3] | [19]

COc1ccc2c3c1OC1C[C@@H](O)C=C[C@@]31CCN(C)C2 (stereo partly drawn)
inactive: [1] | [3] | [19] | [5]

O=c1c(-c2ccc(O)cc2)coc2cc(O[C@@H]3O[C@H](CO)[C@H](O)[C@H](O)[C@H]3O)ccc12
inactive: [1] | [3] | [19] | [4] | [5]

Cc1ccc(F)c(NC(=O)Nc2ccc(-c3cccc4[nH]nc(N)c34)cc2)c1
active: [1] 27.3 µM
inactive: [3] | [19] | [4]

Nc1ncnc2c1ncn2[C@@H]1O[C@@H](CO)[C@H](O)[C@H]1O
not listed: [2] | [12] | [15]
inactive: all other assays above

CC[C@H]1OC(=O)[C@H](C)[C@@H](O[C@H]2C[C@@](C)(OC)[C@@H](O)[C@H](C)O2)[C@H](C)[C@@H](O[C@@H]2O[C@H](C)C[C@H](N(C)C)[C@@H]2O)[C@](C)(O)C[C@@H](C)CN(C)[C@H](C)[C@@H](O)[C@]1(C)O
inactive: [1] | [3] | [19] | [4] | [5]
